# Results from the supplement of paper PMC8975748.
# Where a name gives a salt, the structure may show the parent alone. ± gives the standard deviation of the averaged measurements.
# System: Saccharomyces cerevisiae BY4741 SeMeCo community
# Experiment: mean cell size (pixel area) (pixels); higher = larger cells
# Conditions: 10 µM; 24 h; SM minimal medium
# Procedure, shortened: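 A Saccharomyces cerevisiae BY4741 community carrying four plasmids, each with a fluorescent marker and each complementing one auxotrophy, was exposed for 24 h to drug at a final 10 µM in SM medium in acoustically predosed 384-well plates. The overnight preculture (OD600 = 1.0) was diluted to OD600 = 0.3 before 70 µl was added per well. Cells were then fixed with paraformaldehyde, imaged by automated confocal microscopy and analysed in Harmony to derive mean cell pixel area per well, averaged over 3 replicates. Same SeMeCo high-content imaging drug screen: Selleck FDA-approved drugs at 10 µM, 24 h in SM medium, 384-well plates, 3 replicates.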
row,Compound,mean cell size
1,CO[C@@H]1[C@@H](O[C@@H]2O[C@H](C)[C@@H](O[C@H]3C[C@@](C)(O)[C@@H](OC(=O)CC(C)C)[C@H](C)O3)[C@H](N(C)C)[C@H]2O)[C@@H](CC=O)C[C@@H](C)[C@@H](O)/C=C/C=C/C[C@@H](C)OC(=O)C[C@H]1O [Kitasamycin],12.32 ± 0.037
2,O=C(Nc1cccc(C2=NCCN2)c1)Nc1cccc(C2=NCCN2)c1 [Imidocarb dipropionate],12.1 ± 0.27
3,Cc1c(Cl)cccc1Nc1ccccc1C(=O)O [Tolfenamic Acid],12.7 ± 0.24
4,COC(=O)C1=C(C#N)NC(C)=C(C(=O)OC(C)C)C1c1cccc([N+](=O)[O-])c1 (stereo not given) [Nilvadipine],12.6 ± 0.18
5,Nc1ccc(S(=O)(=O)Nc2nccs2)cc1 [Sulfathiazole],12.4 ± 0.21
6,CC/C(=C(\c1ccccc1)c1ccc(OCCN(C)C)cc1)c1ccccc1 [Tamoxifen Citrate],11.7 ± 0.14
7,COCCOC(=O)C1=C(C)NC(C)=C(C(=O)OC/C=C/c2ccccc2)C1c1cccc([N+](=O)[O-])c1 (stereo not given) [Cilnidipine],12.3 ± 0.24
8,CCS(=O)(=O)CCn1c([N+](=O)[O-])cnc1C [Tinidazole],12.26 ± 0.046
9,"C[C@@H](CN1CC(=O)NC(=O)C1)N1CC(=O)NC(=O)C1 [Dexrazoxane HCl (ICRF-187, ADR-529)]",12.49 ± 0.096
10,CC/C(=C(\c1ccccc1)c1ccc(OCCN(C)C)cc1)c1ccccc1 [Tamoxifen],11.75 ± 0.092
11,Cc1cc(NS(=O)(=O)c2ccc(N)cc2)nc(C)n1 [sulfaisodimidine],12.1 ± 0.25
12,Cc1[nH]c(=O)c(C#N)cc1-c1ccncc1 [Milrinone],12.4 ± 0.18
13,CC(C)C(=O)Oc1ccc(CO)cc1[C@H](CCN(C(C)C)C(C)C)c1ccccc1 [Fesoterodine Fumarate],12.3 ± 0.21
14,CN[C@@H]1[C@@H](O)[C@@H](O[C@@H]2[C@@H](O)[C@H](O[C@H]3O[C@H](CN)[C@@H](O)[C@H](O)[C@H]3O)[C@@H](N)C[C@H]2NC(=O)[C@@H](O)CN)OC[C@]1(C)O [Isepamicin Sulphate],12.1 ± 0.21
15,O=c1cc(-c2ccc(O)c(O)c2)oc2cc(O)cc(O)c12 [Luteolin],12.5 ± 0.16
16,CCCCOc1cc(C(=O)OCCN(CC)CC)ccc1N [Oxybuprocaine HCl],12.6 ± 0.3
17,Clc1ccc(COC(Cn2ccnc2)c2ccc(Cl)cc2Cl)cc1 (stereo not given) [Econazole nitrate],11.9 ± 0.2
18,COCCCOc1ccnc(C[S+]([O-])c2nc3ccccc3[nH]2)c1C (stereo not given) [Rabeprazole],12.5 ± 0.21
19,N=C(N)NS(=O)(=O)c1ccc(N)cc1 [Sulfaguanidine],12.3 ± 0.36
20,Cc1c(C(N)=O)cc([N+](=O)[O-])cc1[N+](=O)[O-] [Dinitolmide],12.4 ± 0.22

row,Compound,mean cell size
1,CC(N)C12CC3CC(CC(C3)C1)C2 (stereo not given) [Rimantadine],12.5 ± 0.14
2,NC(=O)c1cnccn1 [Pyrazinamide],12.6 ± 0.23
3,C#CCN[C@@H]1CCc2ccccc21 [Rasagiline Mesylate],12.49 ± 0.065
4,CC(=O)O[C@H]1C[C@@]2(C)[C@@H](C[C@@H](O)[C@H]3[C@@]4(C)CC[C@@H](O)[C@@H](C)[C@@H]4CC[C@@]32C)/C1=C(\CCC=C(C)C)C(=O)O [Fusidate Sodium],12.64 ± 0.067
5,O=C(Cn1cnnn1)N[C@@H]1C(=O)N2C(C(=O)O)=C(CSc3nncs3)CS[C@H]12 [Ceftezole sodium],12.31 ± 0.087
6,CS(=O)(=O)c1ccc(C2=C(c3ccccc3)C(=O)OC2)cc1 [Rofecoxib],12.3 ± 0.16
7,C[C@]12CCC3=C4CCC(=O)C=C4CC[C@H]3[C@@H]1CC[C@@]2(O)CC#N [Dienogest],12.4 ± 0.18
8,CCC1(C)CC(=O)NC1=O (stereo not given) [Ethosuximide],12.6 ± 0.19
9,CC1(C)S[C@@H]2[C@H](NC(=O)[C@H](N)c3ccccc3)C(=O)N2[C@H]1C(=O)O [Ampicillin Trihydrate],12.4 ± 0.33
10,CCC[C@@H]1C[C@@H](C(=O)N[C@@H]([C@H]2O[C@H](SC)[C@H](OP(=O)(O)O)[C@@H](O)[C@H]2O)[C@H](C)Cl)N(C)C1 [Clindamycin Phosphate],12 ± 0.22
11,CC[C@H]1OC(=O)[C@H](C)[C@@H](O[C@H]2C[C@@](C)(OC)[C@@H](O)[C@H](C)O2)[C@H](C)[C@@H](O[C@@H]2O[C@H](C)C[C@H](N(C)C)[C@H]2O)[C@](C)(O)C[C@@H](C)C(=O)[C@H](C)[C@@H](O)[C@]1(C)O [Erythromycin thiocyanate],12.1 ± 0.14
12,Cc1c(-c2ccc(O)cc2)n(Cc2ccc(OCCN3CCCCCC3)cc2)c2ccc(O)cc12 [Bazedoxifene Acetate],12.6 ± 0.073
13,Nc1ccc(S(=O)(=O)NC(=O)c2ccccc2)cc1 [Sulfabenzamide],12.5 ± 0.4
14,CO[C@@H]1[C@@H](OC(N)=O)[C@@H](O)[C@H](Oc2ccc3c(O)c(NC(=O)c4ccc(O)c(CC=C(C)C)c4)c(=O)oc3c2C)OC1(C)C [Novobiocin Sodium],12.7 ± 0.19
15,C[C@]12CCC(=O)C=C1[C@@H]1C[C@@H]1[C@H]1[C@@H]3[C@@H]4C[C@@H]4[C@@]4(CCC(=O)O4)[C@@]3(C)CC[C@@H]12 [Drospirenone],12.53 ± 0.089
16,CCN(CC)CCOc1ccc(C(=C(Cl)c2ccccc2)c2ccccc2)cc1 [Clomifene citrate],12.1 ± 0.14
17,Nc1nc2[nH]cc(CCc3ccc(C(=O)N[C@@H](CCC(=O)O)C(=O)O)cc3)c2c(=O)[nH]1 [Pemetrexed],14.85 ± 0.13
18,Cn1c(=O)c2c(ncn2CC(O)CO)n(C)c1=O (stereo not given) [Dyphylline],12.55 ± 0.12
19,O=C(O)c1cccnc1Nc1cccc(C(F)(F)F)c1 [Niflumic acid],12.9 ± 0.17
20,COc1ccc(-c2nc3cc(C4=NNC(=O)CC4C)ccc3[nH]2)cc1 (stereo not given) [Pimobendan],12.31 ± 0.12
